Assay results: PubChem BioAssay (NCI)
Compounds without any hit were thinned out: in the full panel of roughly 79,000, 15% have a hit. The source made the active and inactive calls. Rule as the data show it: active = growth inhibition above about 70%; inactive = the rest.

Key:
[1] = NCI Yeast Anticancer Drug Screen. Data for the rad50 strain (AID 155);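 also: 0% = growth of vehicle-only cultures of the same strain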; settings: S. cerevisiae rad50 strain growth inhibition; at 50.0 µM; hits give high values
Method in brief: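 DNA repair mutant yeast, compound exposure, growth read-out; inhibition is taken relative to vehicle.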

[2] = NCI Yeast Anticancer Drug Screen. Data for the mec2-1 strain (AID 157); settings: S. cerevisiae mec2-1 strain, at 50.0 µM, hits give high values
Method in brief: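 Yeast mec2-1 mutant treated with compound. Readout: growth inhibition vs vehicle controls.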

[3] = NCI Yeast Anticancer Drug Screen. Data for the sgs1 mgt1 strain (AID 161);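 also: 0% = growth of cultures given vehicle only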; settings: S. cerevisiae sgs1 mgt1 strain, at 50.0 µM, hits give high values
Method in brief: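 Genetically altered yeast, compound exposure, growth inhibition relative to vehicle.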

[4] = NCI Yeast Anticancer Drug Screen. Data for the cln2 rad14 strain (AID 165);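 also: 0% = growth equal to vehicle treated cultures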; settings: S. cerevisiae cln2 rad14 strain, at 50.0 µM, hits give high values
Method in brief: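 cln2 rad14 yeast strain; compound exposure; growth inhibition read vs vehicle controls.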

[5] = NCI Yeast Anticancer Drug Screen. Data for the bub3 strain (AID 167); settings: S. cerevisiae bub3 mutant strain, at 50.0 µM, hits give high values
Method in brief: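 In this screen, a yeast mutant lacking normal mitotic checkpoint function is challenged with compound. Relative growth versus vehicle gives the inhibition value.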

[6] = NCI Yeast Anticancer Drug Screen. Data for the mlh1 rad18 strain (AID 175); settings: S. cerevisiae mlh1 rad18 strain growth inhibition; at 50.0 µM; hits give high values
Method in brief: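 Yeast w/ defined DNA-repair lesions; compound exposure; growth vs vehicle controls → % inhibition.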

Measured: growth inhibition

C[C@@H](O)c1nc(C(N)=O)cs1
inactive: [1] 6.15% | [2] 14.2% | [3] 15.3% | [4] -3.55% | [5] 1.35% | [6] 10.1%

NNC(=S)NC1CCCCC1
inactive: [1] 29.8% | [2] -4.45% | [3] 29.8% | [4] 12.2% | [5] 16.9% | [6] 36%

CCN(CC)CCOC1CCCCC1Cc1ccccn1 (stereo not given)
inactive: [1] -1.55% | [2] 14.8% | [3] 8.85% | [4] -25.2% | [5] -3.65% | [6] 5.85%

COc1cccc2c1C(=N)c1c(O)c3c(c(O)c1C2=O)C[C@@](O)(C(=O)CO)C[C@@H]3OC1CC(N)C(O)C(C)O1 (stereo not given in full)
inactive: [1] 55.4% | [2] 23.2% | [3] -8.7% | [4] 22.4% | [5] -16.9% | [6] -13.9%

CNc1cccc2c1C(C)C[C@]1(C)C(=O)Nc3ccccc3[C@H]21 (stereo not given in full)
inactive: [1] -36.5% | [2] -19.7% | [3] -22.6% | [4] -31.1% | [5] -35.8% | [6] -80.3%

C[N+](C)(C)/N=C/c1ccc(O)c(O)c1
inactive: [1] -48.2% | [2] -23.8% | [3] -15.3% | [4] -16% | [5] -14.9% | [6] -13.8%

CC(=O)Nc1nc(Cl)c2ncn(C3OC(COC(=O)c4ccccc4)CC3OC(=O)c3ccccc3)c2n1 (stereo not given)
inactive: [1] 10.2% | [2] 3.1% | [3] -8.8% | [4] 2.6% | [5] 10.6% | [6] 4.5%

CC(=O)OCC1OC(n2c(C)cc(C)c(C#N)c2=S)C(OC(C)=O)C(OC(C)=O)C1OC(C)=O (stereo not given)
inactive: [1] 21.2% | [2] 16.6% | [3] -5.35% | [4] -14.9% | [5] -6.05% | [6] 32.4%

CCOC(=O)C1SCCC1(C)O (stereo not given)
inactive: [1] 18.9% | [2] 21.7% | [3] 16.6% | [4] 16.8% | [5] 3.55% | [6] 12.7%

CC(=O)OC1CCC2(C)C3=C(C(=O)CC2C1(C)C)C1(C)CCC(C(C)CCCC(C)C)C1(C)CC3 (stereo not given)
inactive: [1] 0.3% | [2] 1.6% | [3] -25.4% | [4] 3.15% | [5] 4.3% | [6] -0.6%

CN(C)c1ccc(/C=C(\C#N)c2ccc(Cl)cc2Cl)cc1
inactive: [1] -15.8% | [2] -14.7% | [3] -0.35% | [4] -25.6% | [5] 7% | [6] 0.95%

OC1(c2ccccc2)C(c2ccccc2)=C(c2ccccc2)C(c2ccc(CCCCCCCCc3ccc(C4=C(c5ccccc5)C(O)(c5ccccc5)C(c5ccccc5)=C4c4ccccc4)cc3)cc2)=C1c1ccccc1 (stereo not given)
inactive: [1] -20.4% | [2] -3.95% | [3] -7.5% | [4] -28.1% | [5] -23.6% | [6] -9.15%

CCOC(=O)c1c(N)n(-c2ccccc2)c(=S)n(-c2ccccc2)c1=O
inactive: [1] -17% | [2] -24.4% | [3] -32.5% | [4] 14.6% | [5] -40.2% | [6] -41.4%

CCOC(=O)/C=C/C(=O)OCC
inactive: [1] -2.15% | [2] -0.2% | [3] -4.8% | [4] -2.55% | [5] 6.65% | [6] -2.65%

CC(=O)NCC1OC2COC(c3ccccc3)OC2C2N=C(c3ccccc3)OC12 (stereo not given)
active: [6] 81.8%
inactive: [1] -9.45% | [2] 1.3% | [3] 8.5% | [4] 7.8% | [5] 14.8%

Nc1ccnn2c(-c3ccccc3)nnc12
inactive: [1] -0.55% | [2] 1.85% | [3] -5.7% | [4] 4.25% | [5] 12.4% | [6] 2.35%

CC(=O)C(C(c1ccccc1)N1CCOCC1)N1CCOCC1 (stereo not given)
inactive: [1] 12.1% | [2] -0.8% | [3] -24% | [4] 1.15% | [5] -23.2% | [6] 6.25%

O=C(CN1C(=O)c2ccccc2C1=O)OCC(=O)c1ccccc1
inactive: [1] 18.9% | [2] 12.4% | [3] 1.5% | [4] 0.4% | [5] 12.9% | [6] 4.4%

Cc1cc(Cl)cc(C(=O)O)c1O
inactive: [1] 5.7% | [2] -9.25% | [3] 0.1% | [4] -12.7% | [5] -8.05% | [6] -8%

NC(=O)c1ccccc1O
inactive: [1] 13.5% | [2] 5.15% | [3] 11.4% | [4] 6.2% | [5] 0.6% | [6] 15.2%

O=S1OCC#CCOS(=O)OCC#CCO1 (stereo not given)
inactive: [1] -7.1% | [2] -23.8% | [3] -7.5% | [4] -6.2% | [5] -3.7% | [6] 7.7%

O=c1ccc(=O)c2c(=O)c3cc4[nH]c5ccccc5[nH]c4cc3c(=O)c12
inactive: [1] 2.25% | [2] -7.05% | [3] 0.55% | [4] 1.85% | [5] -5.6% | [6] 5.2%

Cn1c(=O)[nH]nc(Br)c1=O
inactive: [1] 2.55% | [2] -9.7% | [3] -9% | [4] -4.75% | [5] -4.6% | [6] -24.9%

CCC(=O)c1ccc2c(ccc3ccccc32)c1O
inactive: [1] -18.3% | [2] -6.8% | [3] -4.15% | [4] -22.1% | [5] 2.85% | [6] -11.6%

CCCCCCCCCCOC1C(C(C)OCCCN(C)C)OC2OC3(CCCCC3)OC21 (stereo not given)
active: [1] 91.8% | [2] 93.3% | [6] 86.2%
inactive: [3] 40.7% | [4] 16.1% | [5] -31.6%

COc1cc2c(cc1OC)C(c1ccc(N=Cc3ccc(N(C)C)cc3)cc1)N(C(=S)Nc1cc(Cl)ccc1Cl)CC2 (stereo not given)
inactive: [1] 35.5% | [2] 5.15% | [3] 40.7% | [4] 21.7% | [5] 24.1% | [6] 26.9%

O=c1c2c(ccc3ccccc32)oc2ccc3ccccc3c12
inactive: [1] 15% | [2] 1.45% | [3] -5.45% | [4] -45.1% | [5] -7.65% | [6] 16.4%

c1ccc(CCN2CCN=C2Cc2ccccc2)cc1
inactive: [1] 13.8% | [2] 8% | [3] 0.95% | [4] -32.8% | [5] -27.1% | [6] 9.3%

O=C(Nc1nccs1)Nc1cc(F)ccc1F
inactive: [1] 5.7% | [2] 42.5% | [3] 21.5% | [4] -13.2% | [5] 36.6% | [6] 8.35%

CCOC(=O)c1c[nH]c2c(Cl)c(C)ccc2c1=O
inactive: [1] -40.1% | [2] -48.1% | [3] -17.6% | [4] -110% | [5] -30.1% | [6] -4.75%

Cc1ccc(S(=O)(=O)Oc2cccc(C)c2)cc1
inactive: [1] 1.1% | [2] 17.1% | [3] 23% | [4] -69% | [5] 14.7% | [6] 33.7%

O=C(Nc1ccc([N+](=O)[O-])cc1)Oc1c(Cl)cc(Cl)c(Cl)c1[N+](=O)[O-]
inactive: [1] 43.6% | [2] -18.7% | [3] 57.2% | [4] 25.6% | [5] 2.3% | [6] 60.4%

CCCCCCCCC(=O)c1c(OC)oc(/C=N/NC(N)=S)cc1=O
active: [1] 83.5% | [2] 77.1% | [3] 79% | [5] 86.2% | [6] 71.8%
inactive: [4] 9.55%

CCC(=O)c1cccc(-c2ccccc2)c1C
inactive: [1] 7% | [2] -13.5% | [3] -2.5% | [4] 4.25% | [5] 11.7% | [6] 11.5%

CCC1(C)C(=O)NC(=O)N1C(C)=O (stereo not given)
inactive: [1] -5.1% | [2] -21.4% | [3] -3.85% | [4] -44.2% | [5] -12.3% | [6] -7.55%

CCOC(=O)c1ccc(-n2nc3nc(N)[nH]c(=O)c3n2)cc1
inactive: [1] -17.8% | [2] -21.2% | [3] -4.35% | [4] -4.15% | [5] -52.9% | [6] -34.4%

O=C(N/C(=C/c1ccccc1)C(=O)N1CCN(C(=O)/C(=C\c2ccccc2)NC(=O)c2ccccc2)CC1)c1ccccc1
inactive: [1] 0.9% | [2] -0.45% | [3] -8.05% | [4] -5.7% | [5] -6.8% | [6] -2.95%

COC(=O)C(=[N+]=[N-])C(=O)c1cccc([N+](=O)[O-])c1
inactive: [1] 11.1% | [2] 15.5% | [3] 5.75% | [4] 17.2% | [5] 3.2% | [6] 12.2%

O=C(/C=C(\c1ccccc1)C1C2C=CC(C2)C1c1ccccc1)c1ccccc1 (stereo not given)
inactive: [1] 61.6% | [2] 64.2% | [4] 49%
active: [3] 91.7% | [5] 75.2% | [6] 88.8%

CC1=C(C(=O)Nc2ccccc2C)C(c2ccccc2)C(C(=O)Nc2ccccc2C)=C(C)N1
inactive: [1] 10.7% | [2] 15.2% | [3] 9.25% | [4] 6.3% | [5] 16.3% | [6] 7.1%
